PubChem BioAssay
A number with no mark means an inactive call. Active and inactive are the calls of the source. Rule as the data show it, unless noted: active = inhibition above about 30%; inactive = the rest.

How the values were obtained:
[1] = molecular target: Nuclear receptor coactivator 3 (Homo sapiens) (UniProt Q9Y6Q9); assay: SRC3 coactivator transcriptional activity inhibitors, confirmation, cell-based, luminescence, quadruplicate (AID 588792;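 active = mean inhibition over 43.08%, the solvent-only control mean plus 3 SD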;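 also: 0% = DMSO treated cells and 100% = gossypol at 36 µM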); conditions: HEK293 GAL4-SRC3 luciferase reporter, at 3.6 µM, stronger effect = higher value
Chain of Nuclear receptor coactivator 3 (Homo sapiens) (Q9Y6Q9 whole entry, looked up, the tested form may be a part): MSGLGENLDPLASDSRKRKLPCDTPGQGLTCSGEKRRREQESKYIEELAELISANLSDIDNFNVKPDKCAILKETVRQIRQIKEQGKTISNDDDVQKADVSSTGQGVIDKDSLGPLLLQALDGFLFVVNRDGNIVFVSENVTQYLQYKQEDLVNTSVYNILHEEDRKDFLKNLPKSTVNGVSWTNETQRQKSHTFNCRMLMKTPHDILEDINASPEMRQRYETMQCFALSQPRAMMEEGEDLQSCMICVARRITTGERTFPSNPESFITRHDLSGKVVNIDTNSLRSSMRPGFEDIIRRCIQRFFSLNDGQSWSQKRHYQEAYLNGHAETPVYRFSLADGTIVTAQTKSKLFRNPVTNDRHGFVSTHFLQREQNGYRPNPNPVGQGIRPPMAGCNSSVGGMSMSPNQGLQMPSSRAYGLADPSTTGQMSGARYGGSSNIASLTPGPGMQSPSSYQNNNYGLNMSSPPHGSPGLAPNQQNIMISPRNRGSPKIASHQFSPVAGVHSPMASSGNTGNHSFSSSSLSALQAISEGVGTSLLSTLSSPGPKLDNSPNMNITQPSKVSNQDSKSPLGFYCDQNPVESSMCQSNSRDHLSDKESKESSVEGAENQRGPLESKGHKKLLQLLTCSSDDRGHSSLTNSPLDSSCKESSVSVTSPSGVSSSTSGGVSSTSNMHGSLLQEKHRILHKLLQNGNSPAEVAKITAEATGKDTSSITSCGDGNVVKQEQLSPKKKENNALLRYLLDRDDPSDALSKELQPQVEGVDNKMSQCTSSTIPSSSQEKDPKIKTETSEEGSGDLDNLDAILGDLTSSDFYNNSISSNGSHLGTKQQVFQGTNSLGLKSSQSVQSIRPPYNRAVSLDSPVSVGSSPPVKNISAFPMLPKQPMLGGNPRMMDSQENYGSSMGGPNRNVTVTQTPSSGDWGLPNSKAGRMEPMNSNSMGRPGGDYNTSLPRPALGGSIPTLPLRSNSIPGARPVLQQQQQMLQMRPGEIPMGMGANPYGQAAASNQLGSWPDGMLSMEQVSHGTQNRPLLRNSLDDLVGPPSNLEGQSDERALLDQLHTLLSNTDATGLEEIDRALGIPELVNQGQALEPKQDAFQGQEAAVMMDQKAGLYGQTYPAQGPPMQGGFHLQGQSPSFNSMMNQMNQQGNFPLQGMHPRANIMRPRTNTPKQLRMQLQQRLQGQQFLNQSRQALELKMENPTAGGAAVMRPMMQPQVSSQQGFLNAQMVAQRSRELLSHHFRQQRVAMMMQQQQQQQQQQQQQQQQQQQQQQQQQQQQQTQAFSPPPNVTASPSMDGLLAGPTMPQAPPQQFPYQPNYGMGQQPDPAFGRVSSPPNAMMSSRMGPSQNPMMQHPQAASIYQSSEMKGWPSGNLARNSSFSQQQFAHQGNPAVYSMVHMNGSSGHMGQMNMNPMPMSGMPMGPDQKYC

[2] = system: transactivating tegument protein VP16 (Human herpesvirus 1), Gal4-VP16 luciferase reporter; assay: VP16 transactivation inhibitors, counter-screen for SRC3 inhibitor project, cell-based, luminescence, high throughput (AID 588794); conditions: mammalian cells, VP16-driven luciferase reporter luminescence; at 3.6 µM; stronger effect = higher value
[3] = molecular target: Nuclear receptor coactivator 1 (Homo sapiens) (UniProt Q15788); assay: SRC1 coactivator transcriptional activity inhibitors, confirmation, cell-based, luminescence, quadruplicate (AID 588820;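 active = mean inhibition above 46.68%, the untreated control wells mean plus 3 SD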;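 also: 0% = DMSO wells and 100% = gossypol 36 µM treated wells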); conditions: HEK293 GAL4-SRC1 luciferase reporter, at 3.6 µM, stronger effect = higher value
Chain of Nuclear receptor coactivator 1 (Homo sapiens) (Q15788 whole entry, looked up, the tested form may be a part): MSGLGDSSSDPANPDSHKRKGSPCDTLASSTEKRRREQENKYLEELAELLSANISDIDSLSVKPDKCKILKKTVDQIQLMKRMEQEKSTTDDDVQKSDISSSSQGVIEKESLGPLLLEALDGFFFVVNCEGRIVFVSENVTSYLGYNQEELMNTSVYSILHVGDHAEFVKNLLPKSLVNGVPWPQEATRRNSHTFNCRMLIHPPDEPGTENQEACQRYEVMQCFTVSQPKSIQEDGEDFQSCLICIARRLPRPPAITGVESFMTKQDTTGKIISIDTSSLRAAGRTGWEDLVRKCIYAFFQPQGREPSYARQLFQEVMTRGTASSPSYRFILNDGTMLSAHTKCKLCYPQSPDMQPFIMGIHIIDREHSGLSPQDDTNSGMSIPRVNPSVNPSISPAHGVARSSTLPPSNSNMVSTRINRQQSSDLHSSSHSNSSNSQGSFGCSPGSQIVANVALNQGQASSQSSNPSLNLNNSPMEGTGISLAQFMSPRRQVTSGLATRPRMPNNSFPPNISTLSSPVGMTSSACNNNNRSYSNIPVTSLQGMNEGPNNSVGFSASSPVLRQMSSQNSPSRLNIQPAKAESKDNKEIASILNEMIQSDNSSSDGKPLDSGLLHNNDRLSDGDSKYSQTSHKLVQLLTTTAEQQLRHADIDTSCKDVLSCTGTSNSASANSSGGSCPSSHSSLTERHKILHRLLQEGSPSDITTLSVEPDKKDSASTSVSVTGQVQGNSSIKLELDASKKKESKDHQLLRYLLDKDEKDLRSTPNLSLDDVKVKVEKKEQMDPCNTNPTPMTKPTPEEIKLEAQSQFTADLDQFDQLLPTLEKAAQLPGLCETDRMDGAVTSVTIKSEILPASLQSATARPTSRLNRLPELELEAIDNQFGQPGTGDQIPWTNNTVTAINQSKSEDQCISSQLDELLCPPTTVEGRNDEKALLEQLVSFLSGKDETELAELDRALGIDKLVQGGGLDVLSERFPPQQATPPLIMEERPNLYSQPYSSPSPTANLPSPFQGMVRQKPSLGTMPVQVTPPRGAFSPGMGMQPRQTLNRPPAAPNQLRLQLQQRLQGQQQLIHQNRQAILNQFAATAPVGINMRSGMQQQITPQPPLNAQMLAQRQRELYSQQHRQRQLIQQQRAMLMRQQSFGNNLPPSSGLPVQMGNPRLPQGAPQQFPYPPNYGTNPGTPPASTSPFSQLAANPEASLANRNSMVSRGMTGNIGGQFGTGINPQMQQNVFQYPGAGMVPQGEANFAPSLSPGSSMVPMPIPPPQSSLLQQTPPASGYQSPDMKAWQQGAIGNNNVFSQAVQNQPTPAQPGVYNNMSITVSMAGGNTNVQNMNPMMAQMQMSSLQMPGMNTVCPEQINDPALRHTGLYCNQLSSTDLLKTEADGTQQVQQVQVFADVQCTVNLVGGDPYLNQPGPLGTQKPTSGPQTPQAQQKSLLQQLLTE

[4] = VP16 transactivation inhibitors, counter-screen for SRC1 inhibitor project, cell-based, luminescence, high throughput (AID 588824; in the data active = inhibition above about 25%); conditions: cell-based VP16 transactivation luciferase luminescence; at 3.6 µM; stronger effect = higher value
[5] = system: transactivating tegument protein VP16 (Human herpesvirus 1); assay: VP16 transactivation reporter inhibitors, counter-screen for SRC2 inhibitor project, cell-based, luminescence, single concentration (AID 652007; in the data active = inhibition above about 36%); conditions: cell-based VP16 transactivation luciferase reporter, at 8.9 µM, stronger effect = higher value
[6] = molecular target: Nuclear receptor coactivator 2 (Homo sapiens) (UniProt Q15596); assay: SRC2 coactivator transcriptional activity inhibitors, confirmation, cell-based, luminescence, HEK293, triplicate (AID 652008;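 active = mean inhibition above 46.5%, the solvent-only control mean plus 3 SD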;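 also: 0% = DMSO-treated cells and 100% = Gossypol at 36 µM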); conditions: HEK293 GAL4-SRC2 luciferase reporter, at 8.9 µM, stronger effect = higher value
Chain of Nuclear receptor coactivator 2 (Homo sapiens) (Q15596 whole entry, looked up, the tested form may be a part): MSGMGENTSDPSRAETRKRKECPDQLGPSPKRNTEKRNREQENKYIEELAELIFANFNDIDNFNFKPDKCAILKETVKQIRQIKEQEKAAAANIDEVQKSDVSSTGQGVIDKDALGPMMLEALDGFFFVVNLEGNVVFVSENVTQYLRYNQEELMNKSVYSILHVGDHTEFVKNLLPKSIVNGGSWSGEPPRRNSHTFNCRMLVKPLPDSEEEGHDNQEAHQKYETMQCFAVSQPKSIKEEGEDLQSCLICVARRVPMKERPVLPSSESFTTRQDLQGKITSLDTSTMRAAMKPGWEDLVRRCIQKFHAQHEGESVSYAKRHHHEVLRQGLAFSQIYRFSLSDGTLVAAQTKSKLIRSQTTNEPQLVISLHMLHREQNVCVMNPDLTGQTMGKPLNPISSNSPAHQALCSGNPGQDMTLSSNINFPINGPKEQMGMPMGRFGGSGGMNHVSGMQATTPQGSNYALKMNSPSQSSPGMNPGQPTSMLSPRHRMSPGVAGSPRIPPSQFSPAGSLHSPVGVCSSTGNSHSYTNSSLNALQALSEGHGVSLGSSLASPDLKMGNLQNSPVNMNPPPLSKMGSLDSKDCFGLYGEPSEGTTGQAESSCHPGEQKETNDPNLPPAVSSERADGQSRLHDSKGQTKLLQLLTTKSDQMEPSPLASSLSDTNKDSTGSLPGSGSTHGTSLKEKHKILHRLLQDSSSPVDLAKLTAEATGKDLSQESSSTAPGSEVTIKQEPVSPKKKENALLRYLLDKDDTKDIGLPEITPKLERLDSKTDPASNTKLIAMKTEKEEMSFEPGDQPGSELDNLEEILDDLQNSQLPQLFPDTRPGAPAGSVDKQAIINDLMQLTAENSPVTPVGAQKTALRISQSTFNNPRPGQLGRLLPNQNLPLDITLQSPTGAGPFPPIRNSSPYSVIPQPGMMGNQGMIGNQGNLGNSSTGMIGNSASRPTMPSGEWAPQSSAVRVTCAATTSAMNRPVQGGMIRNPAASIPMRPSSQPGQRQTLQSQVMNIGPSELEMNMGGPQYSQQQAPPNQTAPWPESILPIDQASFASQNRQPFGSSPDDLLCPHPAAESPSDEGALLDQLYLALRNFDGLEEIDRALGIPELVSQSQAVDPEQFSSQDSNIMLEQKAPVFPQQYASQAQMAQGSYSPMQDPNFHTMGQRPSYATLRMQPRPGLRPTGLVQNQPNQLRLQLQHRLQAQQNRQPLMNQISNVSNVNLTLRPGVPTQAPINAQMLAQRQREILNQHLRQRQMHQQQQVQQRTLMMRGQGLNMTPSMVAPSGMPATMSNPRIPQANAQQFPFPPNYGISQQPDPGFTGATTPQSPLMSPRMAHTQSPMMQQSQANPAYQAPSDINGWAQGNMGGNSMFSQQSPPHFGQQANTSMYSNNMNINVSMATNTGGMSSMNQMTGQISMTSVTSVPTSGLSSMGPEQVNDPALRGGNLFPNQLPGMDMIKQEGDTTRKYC

Row | Structure (SMILES) | inhibition [1] | inhibition [2] | inhibition [3] | inhibition [4] | inhibition [5] | inhibition [6]
1 | O=c1c2ccccc2cnn1-c1nc2ccccc2[nH]1 | 57.4% (active) | 50.6% (active) | 22.3% | 41.9% (active) | 76.6% (active) | 84.9% (active)
2 | Clc1ccc(CSc2nnc(-c3ccncc3)o2)cc1 | 48.3% (active) | 30.9% (active) | 43.3% | 32.8% (active) | -11.8% | 28.8%
3 | O=S(=O)(Nc1cc(Sc2ncn[nH]2)c(O)c2ccccc12)c1ccccc1 | 12.9% | 13.9% | -20.2% | 4.9% | 16.2% | 12.2%
4 | CC(=O)/C(N=Nc1ccc2c(c1)OCCO2)=C(\C)O | 45.3% (active) | -50.6% | 22.6% | -66.6% | -9.49% | 65.4% (active)
5 | Cc1cccc(Nc2ncnc3ccc(Br)cc23)c1 | 38.9% | 32.6% (active) | 32.8% | 25.8% (active) | 0.23% | 29.7%
6 | O=C(O)C1CC=CCC1C(=O)Nc1ccc2c(c1)OCCO2 (stereo unspecified) | -15.8% | -7.19% | -47.1% | -8.13% | -13.1% | 6.92%
7 | O=C(Nc1ccccc1Oc1ccccc1)c1cc([N+](=O)[O-])ccc1Cl | 52.5% (active) | 24.8% | 24.8% | 33.9% (active) | 21.9% | 50.4% (active)
8 | Cn1c(/C=C/c2cccc([N+](=O)[O-])c2)c([N+](=O)[O-])c(=O)n(C)c1=O | 37.6% | 41.4% (active) | 32.5% | 40.8% (active) | 7.43% | 25.7%
9 | O=C(Nc1ccc2c(c1)OCCO2)C(c1ccnc2ccccc12)N1CCN(c2ccc(C(F)(F)F)cn2)CC1 (stereo unspecified) | 24.6% | 18.1% | 11.8% | 30.7% (active) | -0.8% | 57.8% (active)
10 | Cc1nn(C(C)(C)C)c(C)c1/C=N/OC(=O)Nc1ccc(Cl)c(Cl)c1 | 20.2% | 16.6% | 25.3% | 12% | 63% (active) | 82% (active)
11 | N#CC(C#N)c1ccnc2ccccc12 | 66.9% (active) | 40.6% (active) | 64.1% (active) | 38.3% (active) | 4.65% | 36.4%
12 | CCOc1ccc(/C=C2\SC(=S)N(CCCC(=O)NCCCN3CCOCC3)C2=O)cc1 | 29.9% | 10.6% | 22.1% | 7.63% | 59.8% (active) | 90% (active)
13 | COc1ccc2[nH]c(=O)c3c(c2c1)OC(C)(C)C=C3 | 77.6% (active) | 41.7% (active) | 69.9% (active) | 44% (active) | 9.64% | 51.3% (active)
14 | CCn1c(Oc2ccccc2F)nc2c1c(=O)n(C)c(=O)n2C | 63% (active) | 51% (active) | 64.4% (active) | 47.2% (active) | -5.89% | 48.6% (active)
15 | O=c1cc(-c2ccccc2Cl)oc2c([N+](=O)[O-])c(O)cc(O)c12 | 61.5% (active) | 44.4% (active) | 51.9% (active) | 37% (active) | 4.67% | 52.9% (active)
16 | COc1ccc(-c2cc(=O)oc3cc(OC(=O)C4CCCCC4)c(Cl)cc23)cc1 | 59.4% (active) | 38.7% (active) | 56% (active) | 41.2% (active) | -4.78% | 37.4%
17 | O=C(Nc1ccc(C(=O)N2CCOCC2)cc1)Nc1cccc(C(F)(F)F)c1 | 66.9% (active) | 43.2% (active) | 64.3% (active) | 38.8% (active) | -0.39% | 36.4%
18 | COc1ccc(/C=C/C(=O)Nc2ccccc2C(=O)O)cc1OC | -1.26% | -3.34% | -73.2% | -29.6% | 26.9% | 37.8%
19 | CCOc1cc(/C=C2\COc3ccccc3C2=O)cc(Br)c1OCC(=O)N(C)C | 61.1% (active) | 35.8% (active) | 22.3% | 39.2% (active) | 44.5% (active) | 34%
20 | COc1cccc(N(C(=O)CCl)C(C(=O)NCCc2ccccc2)c2cccs2)c1 (stereo unspecified) | 60.3% (active) | 36% (active) | 24.3% | 34% (active) | 27.8% | 63.3% (active)
21 | c1cc(-c2cnc3cccnn23)c2cccnc2c1 | 65.8% (active) | 42.7% (active) | 57.9% (active) | 40.2% (active) | -9.33% | 26.5%

Row | Structure (SMILES) | inhibition [1] | inhibition [2] | inhibition [3] | inhibition [4] | inhibition [5] | inhibition [6]
22 | Cc1ccc(-c2csc(=Nc3cccnc3)n2CCCn2ccnc2)cc1C | 71% (active) | 51.5% (active) | 66.7% (active) | 45.6% (active) | -0.44% | 56.8% (active)
23 | Cc1cc(C(=O)COc2cccnc2[N+](=O)[O-])c(C)n1-c1ccccc1 | -5.17% | -52.9% | -11.3% | -70.8% | -71.7% | 68.1% (active)
24 | Cc1nnc(SCC(=O)N2CCC(c3noc4ccc(F)cc34)CC2)s1 | 85.1% (active) | 48.4% (active) | 69.4% (active) | 45.1% (active) | 6.59% | 44.8%
25 | Cc1ccc(Sc2c(C=O)c3ccccc3n2C)cc1 | 63.2% (active) | 42.4% (active) | 54% (active) | 46.9% (active) | 7.13% | 42.5%
26 | CCOc1ccc(/C=C2\SC(=S)N(CCC(=O)O)C2=O)cc1 | 29% | -33.1% | 39.5% | -38.8% | -7.9% | 84.6% (active)
27 | CC(=O)Nc1nc(-c2ccc3c(c2)CC(C)N3C(=O)C2CC2)c(C)s1 (stereo unspecified) | 72.6% (active) | 58.6% (active) | 50.6% (active) | 62.7% (active) | -4.55% | 41.8%
28 | CCCCN1C=CC(=C2C(=O)c3ccccc3C2=O)C=C1 | 41.5% | 23.1% | -41.3% | 14.1% | 51% (active) | 73.1% (active)
29 | Nc1ncc([N+](=O)[O-])c(N2CCCCCC2)n1 | 76.5% (active) | 50.2% (active) | 67.5% (active) | 51.2% (active) | 4.49% | 57.3% (active)
30 | Cc1ccc(-n2c(C)c([N+](=O)[O-])c3ccc(O)c(CN(C)C)c32)cc1 | 76.7% (active) | 51.9% (active) | 63.4% (active) | 49.5% (active) | 2.96% | 41.4%
31 | O=C(CCl)N1N=C(c2ccco2)CC1c1ccco1 (stereo unspecified) | 59.1% (active) | 12.5% | 32.7% | 4.7% | 36.6% (active) | 67.9% (active)
32 | O=C(Nc1cccc(C(F)(F)F)c1)Nc1nnc([C@@H]2C[C@H](O)[C@@H](CO)O2)s1 | 49% (active) | 21.6% | 29.3% | 20.7% | 1.58% | 29.1%
33 | CS(=O)(=O)N(CCC#N)Cc1ccc(/C=C2\C(=O)Nc3ccccc32)o1 | 55.2% (active) | 37.4% (active) | 52.9% (active) | 29.3% (active) | 4.75% | 11.8%
34 | CNc1ccc2ncc(-c3cccc(C(=O)N(C)C)c3)n2n1 | 72.2% (active) | 62.2% (active) | 72.4% (active) | 60.8% (active) | -12.3% | 42.7%
35 | c1cc2[nH]snc2c2nc(C3CC3)nc12 | 63.9% (active) | 18.3% | 53.3% (active) | 23.3% | -12.6% | 19%
36 | C(=N\Nc1ccc2ccccc2n1)/c1ccc2c(c1)OCCO2 | 34.6% | 24.2% | -49.9% | -11.3% | 44.3% (active) | 83.2% (active)
37 | CC1CCN(C2=NC(=O)/C(=C/c3ccccc3F)S2)CC1 | 38.5% | -5.24% | -2.11% | -40.4% | -74.3% | 15.4%
38 | CC(=O)c1cccc(-c2csc3ncnc(Sc4nnnn4C)c23)c1 | 33% | 20.4% | 6.55% | 30.8% (active) | 24% | 15.9%
39 | COC(=O)CCNc1ccc2c(c1)OCCO2 | 7.16% | -2.66% | -12.2% | -15.9% | -9.29% | 39.5%
40 | OCCCNc1ncnc2scc(-c3ccc(Cl)cc3)c12 | 62.6% (active) | 47.1% (active) | 62.6% (active) | 39.2% (active) | 5.28% | 46.5% (active)
41 | Cc1[nH]ccc2c1[nH]c1cc(=O)ccc12 | 56% (active) | 39.5% (active) | 59.1% (active) | 38.7% (active) | 3.4% | 26%
